Measured values taken from PubChem BioAssay AID1159580 (chemical genetic matrix, 2015).
In all, about 5,500 compounds went through this assay and about 2,000 (36%) were called active. About 18% were inconclusive and are not listed. Rule as the data show it: active = normalized growth mostly below about 0.91 (no sharp cut-off); inconclusive = no clear call, values can overlap the other calls; inactive = mostly above about 0.92. The list shows a part of the results.

Assay: chemical genetic growth profiling, strain panel (AID 1159580);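 also: tested at 20 µM; growth read once vehicle control cultures reached saturation at 30 °C; 1 = growth at the plate median or of vehicle wells; lower values mean less growth of the strain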
Conditions: S. cerevisiae deletion strains, growth OD
[1] = locus YDL101C, strain DUN1, stronger effect = lower value
[2] = locus YHR030C, strain SLT2, stronger effect = lower value

Measured: normalized growth

FC(F)(F)c1ccnc(N2CCCN(C(=S)Nc3ccc(Cl)cc3Cl)CC2)n1
inactive: locus YAR019C, strain CDC15, stronger effect = lower value 0.974 | locus YBL105C, strain PKC1, stronger effect = lower value 0.977 | locus YBR135W, strain CKS1, stronger effect = lower value 0.972 | locus YBR136W, strain MEC1, stronger effect = lower value 0.973 | locus YBR160W, strain CDC28, stronger effect = lower value 0.974 | locus YDL017W, strain CDC7, stronger effect = lower value 0.966 | locus YDL028C, strain MPS1, stronger effect = lower value 0.975 | [1] 0.975 | locus YDL108W, strain KIN28, stronger effect = lower value 0.975 | locus YDL132W, strain cdc53, stronger effect = lower value 0.977 | locus YDL214C, strain PRR2, stronger effect = lower value 0.966 | locus YDR052C, strain DBF4, stronger effect = lower value 0.972 | locus YDR054C, strain cdc34, stronger effect = lower value 0.976 | locus YDR226W, strain ADK1, stronger effect = lower value 0.982 | locus YDR477W, strain SNF1, stronger effect = lower value 0.985 | locus YER123W, strain YCK3, stronger effect = lower value 1 | locus YER133W, strain GLC7, stronger effect = lower value 0.993 | locus YFL009W, strain cdc4, stronger effect = lower value 0.98 | locus YFL029C, strain CAK1, stronger effect = lower value 0.963 | locus YFR003C, strain YPI1, stronger effect = lower value 0.972 | locus YFR019W, strain FAB1, stronger effect = lower value 0.996 | locus YFR028C, strain CDC14, stronger effect = lower value 0.979 | locus YGR040W, strain KSS1, stronger effect = lower value 0.985 | locus YGR052W, strain FMP48, stronger effect = lower value 1.04 | locus YGR092W, strain DBF2, stronger effect = lower value 0.9 | locus YHR079C, strain IRE1, stronger effect = lower value 0.848 | locus YHR082C, strain KSP1, stronger effect = lower value 1.08 | locus YHR205W, strain SCH9, stronger effect = lower value 0.946 | locus YIL147C, strain SLN1, stronger effect = lower value 0.972 | locus YJL095W, strain BCK1, stronger effect = lower value 0.942 | locus YJL128C, strain PBS2, stronger effect = lower value 0.978 | locus YJL157C, strain FAR1, stronger effect = lower value 0.981 | locus YJR016C, strain ILV3, stronger effect = lower value 0.989 | locus YJR066W, strain TOR1 (second series), stronger effect = lower value 0.953 | locus YJR066W, strain TOR1, stronger effect = lower value 1.03 | locus YKL048C, strain ELM1, stronger effect = lower value 0.961 | locus YKL067W, strain YNK1, stronger effect = lower value 0.973 | locus YKL101W, strain HSL1, stronger effect = lower value 0.958 | locus YKL193C, strain SDS22, stronger effect = lower value 0.978 | locus YKL203C, strain TOR2, stronger effect = lower value 1.02 | locus YLR133W, strain CKI1, stronger effect = lower value 0.979 | locus YLR403W, strain SFP1, stronger effect = lower value 0.982 | locus YML070W, strain DAK1, stronger effect = lower value 0.972 | locus YMR001C, strain CDC5, stronger effect = lower value 0.971 | locus YMR205C, strain PFK2 (second series), stronger effect = lower value 0.968 | locus YMR277W, strain FCP1, stronger effect = lower value 0.973 | locus YNL006W, strain LST8, stronger effect = lower value 0.98 | locus YNL020C, strain ARK1, stronger effect = lower value 0.966 | locus YNL161W, strain CBK1, stronger effect = lower value 0.982 | locus YNL183C, strain NPR1, stronger effect = lower value 1.01 | locus YNL207W, strain RIO2, stronger effect = lower value 0.964 | locus YNL222W, strain SSU72, stronger effect = lower value 0.978 | locus YNL307C, strain MCK1 (second series), stronger effect = lower value 0.95 | locus YOL078W, strain AVO1, stronger effect = lower value 0.986 | locus YOL136C, strain PFK27, stronger effect = lower value 0.959 | locus YOR061W, strain CKA2, stronger effect = lower value 0.961 | locus YOR119C, strain RIO1, stronger effect = lower value 1.06 | locus YOR231W, strain MKK1, stronger effect = lower value 0.873 | locus YOR329C, strain SCD5, stronger effect = lower value 0.973 | locus YPL031C, strain PHO85, stronger effect = lower value 0.975 | locus YPL153C, strain RAD53, stronger effect = lower value 0.982 | locus YPL204W, strain HRR25, stronger effect = lower value 0.966 | locus YPL209C, strain IPL1, stronger effect = lower value 0.973 | locus YPR025C, strain CCL1, stronger effect = lower value 0.976 | locus YPR106W, strain ISR1, stronger effect = lower value 0.977 | locus YPR111W, strain DBF20, stronger effect = lower value 0.96 | strain NNK1, stronger effect = lower value 0.962 | strain TSCII, stronger effect = lower value 0.978
active: [2] 0.712 | locus YLR113W, strain HOG1, stronger effect = lower value 0.689 | locus YPL256C, strain CLN2, stronger effect = lower value 0.777

O=[N+]([O-])c1ccc(N2CCCN(C(=S)Nc3ccc(Cl)cc3Cl)CC2)nc1
active: [2] 0.422 | locus YHR087W, strain rtc3, stronger effect = lower value 0.906 | locus YLR039C, strain RIC1, stronger effect = lower value 0.628 | locus YLR085C, strain ARP6, stronger effect = lower value 0.543 | locus YLR262C, strain YPT6, stronger effect = lower value 0.686 | locus YMR307W, strain GAS1, stronger effect = lower value 0.433 | locus YNL298W, strain CLA4 (second series), stronger effect = lower value 0.831 | locus YNR030W, strain Alg12, stronger effect = lower value 0.8 | locus YPR135W, strain CTF4, stronger effect = lower value 0.337
inactive: locus YAL013W, strain DEP1, stronger effect = lower value 0.966 | locus YBR229C, strain ROT2, stronger effect = lower value 0.96 | locus YCL061C, strain MRC1, stronger effect = lower value 0.956 | [1] 0.942 | locus YDL134C, strain PPH21, stronger effect = lower value 0.979 | locus YDR150W, strain NUM1, stronger effect = lower value 0.886 | locus YEL061C, strain CIN8, stronger effect = lower value 0.912 | locus YGR078C, strain PAC10, stronger effect = lower value 0.961 | locus YGR229C, strain SMI1, stronger effect = lower value 0.989 | locus YJR043C, strain POL32, stronger effect = lower value 0.984 | locus YJR075W, strain HOC1, stronger effect = lower value 0.937 | locus YLR058C, strain SHM2 (second series), stronger effect = lower value 0.96 | locus YML094W, strain GIM5, stronger effect = lower value 0.932 | locus YMR219W, strain ESC1, stronger effect = lower value 0.982 | locus YNL153C, strain GIM3, stronger effect = lower value 0.98 | locus YNL322C, strain KRE1, stronger effect = lower value 0.98 | locus YOL006C, strain TOP1, stronger effect = lower value 0.831 | locus YPL055C, strain LGE1, stronger effect = lower value 0.928 | locus YPL241C, strain CIN2, stronger effect = lower value 0.866
